Source: the supplement of paper PMC10849652
Of roughly 7,900 targets only a part is listed; those with a hit were picked by preference. About 0.6% of all pairs of compound and target were hits.

Experiments:
Test in all cases: log2 fold change, soluble protein after heating vs DMSO (PISA); higher = thermal stabilisation; K562 cells, 10 uM, 30 min; active = over 0.2 and 3.5 SD of the protein, either way, in both replicates (recomputed)
AAGAB = AAGAB (UniProt Q6PD74)
Summary of the method: (§1)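 K562 cells (2×10^6 cells/mL) were treated with 10 μM compound for 30 min, and aliquots were heated for 3 min over 48°C-58°C. Pooled aliquots were extracted in PBS with 0.5% NP-40 at 4°C, and the supernatant after 21,000xg for 90 min was measured by TMTpro 16plex LC-MS/MS with channel sums equalised. Reported thermal stability, relative to control samples and from duplicates, is a log2 fold change.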

AAK1 [1] = target: AAK1 (UniProt A0A096LP25)
Summary of the method: as §1

AAK1 [2] = target: AAK1 (UniProt Q2M2I8)
Summary of the method: as §1

Measured: log2 fold change

Sequence of AAGAB (Q6PD74 whole entry, looked up): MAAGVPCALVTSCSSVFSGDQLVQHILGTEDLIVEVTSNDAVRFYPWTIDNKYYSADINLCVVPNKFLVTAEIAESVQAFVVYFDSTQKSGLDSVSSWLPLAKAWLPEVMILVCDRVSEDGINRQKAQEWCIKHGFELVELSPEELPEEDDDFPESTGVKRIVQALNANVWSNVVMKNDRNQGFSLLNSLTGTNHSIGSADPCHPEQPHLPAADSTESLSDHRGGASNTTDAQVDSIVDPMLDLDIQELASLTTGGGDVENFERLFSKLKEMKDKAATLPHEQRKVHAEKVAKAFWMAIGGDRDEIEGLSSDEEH
Sequence of AAK1 (UniProt Q2M2I8) (Q2M2I8 whole entry, looked up): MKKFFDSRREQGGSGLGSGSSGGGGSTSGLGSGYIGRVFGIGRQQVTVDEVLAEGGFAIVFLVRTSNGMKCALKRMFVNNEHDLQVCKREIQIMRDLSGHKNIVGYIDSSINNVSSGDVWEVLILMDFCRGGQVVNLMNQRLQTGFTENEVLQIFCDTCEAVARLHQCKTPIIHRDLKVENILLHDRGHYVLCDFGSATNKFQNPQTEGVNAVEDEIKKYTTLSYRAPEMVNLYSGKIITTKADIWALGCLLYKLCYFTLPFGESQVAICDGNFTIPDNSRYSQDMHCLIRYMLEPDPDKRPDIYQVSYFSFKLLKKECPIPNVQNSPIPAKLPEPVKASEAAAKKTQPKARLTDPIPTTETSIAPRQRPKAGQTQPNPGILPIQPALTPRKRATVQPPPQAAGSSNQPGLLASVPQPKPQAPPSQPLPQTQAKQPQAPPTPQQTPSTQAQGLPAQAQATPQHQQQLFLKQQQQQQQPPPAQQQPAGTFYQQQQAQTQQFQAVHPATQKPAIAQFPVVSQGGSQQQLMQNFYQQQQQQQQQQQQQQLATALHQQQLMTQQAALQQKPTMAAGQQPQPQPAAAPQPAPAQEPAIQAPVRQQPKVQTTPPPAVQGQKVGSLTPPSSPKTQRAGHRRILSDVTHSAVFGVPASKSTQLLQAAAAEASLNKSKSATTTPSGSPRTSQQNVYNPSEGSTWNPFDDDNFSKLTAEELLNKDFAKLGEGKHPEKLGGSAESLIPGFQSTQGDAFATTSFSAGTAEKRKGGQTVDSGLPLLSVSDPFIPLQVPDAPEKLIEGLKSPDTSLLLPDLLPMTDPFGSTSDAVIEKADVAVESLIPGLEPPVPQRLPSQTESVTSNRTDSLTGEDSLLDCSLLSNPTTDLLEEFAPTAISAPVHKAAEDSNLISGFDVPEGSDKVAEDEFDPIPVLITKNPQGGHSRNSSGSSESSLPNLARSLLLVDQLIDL

CNC(=O)c1ccc(Nc2ncc(C(F)(F)F)c(NCc3nccnc3N(C)S(C)(=O)=O)n2)cc1 [defactinib]
inactive: AAGAB -0.187 | AAK1 [1] 0.037 | AAK1 [2] -0.106

Cc1ncc(-c2ccnc(Nc3ccc(S(C)(=O)=O)cc3)n2)n1C(C)C
inactive: AAGAB 0.008 | AAK1 [1] 0.028 | AAK1 [2] 0.219

CC[C@H](C)n1cc(C)c2c(C(=O)NCc3c(C)cc(C)[nH]c3=O)cc(-c3ccc(N4CCNCC4)nc3)cc21
inactive: AAGAB 0.058 | AAK1 [1] -0.005 | AAK1 [2] -0.013

CS(=O)(=O)c1ccc(-c2cnc(N)c(C(=O)Nc3ccccc3)n2)cc1
inactive: AAGAB 0.097 | AAK1 [1] 0.138 | AAK1 [2] 0.043

c1cc(OCCN2CCCCC2)cc(-c2n[nH]c3ccc(-c4nnc[nH]4)cc23)c1
inactive: AAGAB -0.158 | AAK1 [1] 0.142 | AAK1 [2] 0.052

Cc1ccc2c(=O)c3ccccc3n(CCCN)c2c1C
inactive: AAGAB -0.003 | AAK1 [1] -0.044 | AAK1 [2] -0.017

C/C(=N\NC(=O)c1cccc(S(=O)(=O)N2CCOCC2)c1)c1cc(Cl)ccc1O
inactive: AAGAB 0.088 | AAK1 [1] -0.092 | AAK1 [2] -0.055

Cn1cc(-c2ccc3nnc(C(F)(F)c4ccc5ncccc5c4)n3n2)cn1
inactive: AAGAB -0.121 | AAK1 [1] -0.079 | AAK1 [2] -0.086

FC(F)(F)c1ccc(/C=C/c2nc(COc3ccc(CCCCn4ccnn4)cc3)co2)cc1 [mubritinib]
inactive: AAGAB 0.017 | AAK1 [1] -0.124 | AAK1 [2] -0.066
